This passage reports inhibition results from ChEMBL document CHEMBL3433997, “St. Jude Leishmania screening dataset” (2016).

The structures appear in SMILES notation.

What all share (type): functional
Assay [1] addresses Solute carrier family 2, facilitated glucose transporter member 1 (Homo sapiens) (UniProt P11166). The assay is described as follows: ST_JUDE_LEISH: Cytotoxicity at 2uM final concentration against transgenic Leishmania Mexicana promastigotes LmGLUT1 that are glucose transport deficient and complemented with the human glucose transporter GLUT1. Activity is measured by DNA content using SYBR green in vitro.

Assay [2] deals with Hexose transporter 1 (Plasmodium falciparum) (UniProt O97467). The assay is described as follows: ST_JUDE_LEISH: Cytotoxicity at 2uM final concentration against transgenic Leishmania Mexicana promastigotes LmPfHT that are glucose transport deficient and complemented with the Plasmodium falciparum hexose transporter. Activity is measured by DNA content using SYBR green in vitro.

In assay [3] the target is Glucose transporter (Leishmania mexicana) (UniProt O61059). The assay is described as follows: ST_JUDE_LEISH: Cytotoxicity at 2uM final concentration against transgenic Leishmania Mexicana promastigotes LmGT2 that are glucose transport deficient and complemented with the L. Mexicana glucose transporter 2. Activity is measured by DNA content using SYBR green in vitro.

Solute carrier family 2, facilitated glucose transporter member 1 (Homo sapiens), sequence (P11166 whole entry): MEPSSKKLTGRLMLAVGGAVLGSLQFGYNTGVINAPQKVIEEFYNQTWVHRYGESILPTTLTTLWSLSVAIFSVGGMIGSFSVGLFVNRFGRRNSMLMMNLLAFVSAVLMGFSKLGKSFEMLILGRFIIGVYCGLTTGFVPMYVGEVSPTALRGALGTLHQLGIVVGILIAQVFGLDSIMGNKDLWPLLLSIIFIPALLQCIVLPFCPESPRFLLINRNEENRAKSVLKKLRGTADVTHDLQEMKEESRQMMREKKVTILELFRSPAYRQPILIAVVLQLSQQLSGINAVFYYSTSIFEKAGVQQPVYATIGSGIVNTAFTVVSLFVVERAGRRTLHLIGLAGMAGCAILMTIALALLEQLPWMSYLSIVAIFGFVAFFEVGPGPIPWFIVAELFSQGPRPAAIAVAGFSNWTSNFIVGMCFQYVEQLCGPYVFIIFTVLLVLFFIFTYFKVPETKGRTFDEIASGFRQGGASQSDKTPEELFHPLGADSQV

A word on the inhibition: it is the drop in the measured response relative to a control, in per cent. In the case of `Nc1cccc(CNCc2ccc(-c3cccc(-c4nc5cc(F)ccc5[nH]4)c3)cc2)c1`, the inhibition in assay [1] was -0.29%; in assay [2] it was -1.11%; in assay [3] it was -1.93%.

Regarding `CC(CN1CCN(C)CC1)C(=O)Nc1ccc(-c2cccc(-c3nc4cc(C(F)(F)F)ccc4[nH]3)c2)cc1` (stereo not drawn), the results for the inhibition in assay [1], in assay [2] and in assay [3] were -0.51%, 0.32% and -2.84%, respectively.

With `Cc1cc(OC(C)C(=O)N2CCc3ccccc32)ccc1Cl` (stereo not drawn), the inhibition in assay [1] was 4.58%; in assay [2] it was 3.8%; in assay [3], 6.71%.

As for `COc1ccc2nccc([C@@H](O)CN3CCC(NCCOc4cccc(F)c4F)CC3)c2c1`, the inhibition is 4.54% in assay [1], 4.96% in assay [2] and -0.41% in assay [3].

With `CCc1ccc(-c2cnc(N)c3cc(-c4ccnc(N)n4)ccc23)cc1`, the inhibition in assay [1] was -0.81%; in assay [2] it was -4.63%; in assay [3] it was -1.72%.

Turning to `O=C(NCCCN1CCC(N2CCCCC2)CC1)c1ccc2nc(N3CCCCC3)sc2c1`, the inhibition in assay [1] turned out to be 5.78%; in assay [2], 8.39%; in assay [3] it was 8.02%.

Regarding `COc1cc(Cc2cnc(N)nc2N)ccc1OCc1ccc(-c2csnn2)cc1`, the inhibition amounted to 9.75% in assay [1], 9.64% in assay [2] and 11.7% in assay [3].

Regarding `CCc1c[nH]c2c(N(c3ccccc3)S(C)(=O)=O)cc(C(=O)N[C@@H](Cc3ccccc3)[C@H](O)CNCc3cccc(C(F)(F)F)c3)cc12`, the results for the inhibition in assay [1], in assay [2] and in assay [3] were 1.52%, 1.54% and -2.38%, respectively.

Turning to `O=C(/C=C/c1ccc(Cl)c(Cl)c1)NCCCCCCN1CCCN(C(=O)Nc2ccc(Cl)c(Cl)c2)CC1`, the results for the inhibition in assay [1], in assay [2] and in assay [3] were 2.36%, 2.49% and -2.06%, respectively.

With `Cc1c(Cc2ccc(F)cc2)c(Cl)nc2nc(N)nc(N)c12`, the inhibition was 0.75% in assay [1], 0.4% in assay [2] and -0.27% in assay [3].

Turning to `C[C@@H](N/C(=N\c1ccc(-c2ccccc2)cc1)Nc1ccc(C#N)cc1O)c1ccc(Br)cc1`, the inhibition in assay [1] came to 2.33%; in assay [2], 2.45%; in assay [3], 2.66%.

Regarding `Cc1cc(C)n2nc(C(=O)Nc3cc(C(F)(F)F)ccc3N3CCOCC3)nc2n1`, the inhibition stood at 3% in assay [1], 2.82% in assay [2] and 3.81% in assay [3].

As for `O=C(NCCCCN1CCC(c2ccc3c(c2OCc2ccccn2)CCCC3)CC1)c1ccc(NC(=O)c2ccc(Cl)cc2)cc1`, the results for the inhibition in assay [1], in assay [2] and in assay [3] were 2.21%, 0.31% and 2.55%, respectively.

On to `Cc1cc(Nc2ccc(C(C)(C)C)cc2)c2[nH]ncc2n1`, for which the inhibition came out at 16.1% in assay [1], 26.2% in assay [2] and 4.28% in assay [3].

Turning to `CCOC(=O)CC[C@H](NC(=O)c1ccc(NS(=O)(=O)c2ccc(-c3cnc(N)[nH]c3=O)cc2)cc1)C(=O)OCC`, the inhibition in assay [1] was 4.2%; in assay [2], 5.08%; in assay [3], 4.7%.

For the compound `COc1cc(OC)cc(C(=O)Nc2ccc(Nc3nc(C)cc(N(C)C)n3)cc2)c1`, the inhibition in assay [1] is 6.01%; in assay [2] it was 12.8%; in assay [3] it was 6.54%.

Consider `COc1ccc2nccc([C@@H](O)CN3CCC(NC(=O)c4ccc(-c5ccccc5)s4)CC3)c2c1`, for which the inhibition in assay [1] was 9.94%; in assay [2], 14.6%; in assay [3], 4.67%.

For the compound `O=[N+]([O-])c1ccc(C=NNc2nc3ccccc3[nH]2)cc1`, the inhibition in assay [1] was -0.91%; in assay [2], 0.53%; in assay [3], -0.44%.

In the case of `CCN1CCN(CC(O)CNC(=O)Nc2ccc(Cl)cc2)CC1` (stereo not drawn), the results for the inhibition in assay [1], in assay [2] and in assay [3] were 8.67%, 8.82% and 6.63%, respectively.

For `CCC[C@@H]([C@@H](Cc1ccc(C)s1)C(=O)N[C@@H](CNC(C)=O)C(=O)Nc1nccs1)N(O)C=O`, the inhibition in assay [1] amounted to 12%; in assay [2], 9.56%; in assay [3], 8.72%.

`CC(C)N1CCC(N(Cc2ccc(-c3ccc(C(F)(F)F)cc3)cc2)C(=O)CCCn2c(CCc3cccc(F)c3F)nc(=O)c3ccccc32)CC1`: the inhibition in assay [1] came out at 5.92%; in assay [2], 3.92%; in assay [3], 6.72%.

Take `CC(C)C[C@H](NC(=O)[C@H](Cc1ccccc1)NC(=O)CCN1C(=O)COc2ccc(C(=O)O)cc21)C(=O)NC(CC1CCCCC1)C(O)CC(=O)NCCCn1ccnc1` (stereo partly drawn): the inhibition stood at 9.79% in assay [1], 6.73% in assay [2] and 9.78% in assay [3].

Turning to `NC1=NC2(CCCCC2)N(OCCCCCCCCNc2nc(N)nc(N)n2)C(N)=N1`, the inhibition in assay [1] is 4.34%; in assay [2] it was 5.05%; in assay [3], 5.12%.

With `CC(C)C(=O)NC(c1cccs1)c1cc(Cl)c2cccnc2c1O` (stereo not drawn), the inhibition was 1.65% in assay [1], 1.13% in assay [2] and -0.45% in assay [3].

Take `CN(C)c1ccc(C=C2SC(=N)N(c3nccs3)C2=O)cc1`: the inhibition in assay [1] came out at 3.25%; in assay [2] it was 5.28%; in assay [3] it was 4.86%.

Consider `O=C(Nc1cccc(-c2nn3ccccc3c2-c2ccnc(Nc3cccc(F)c3)n2)c1)c1c(F)ccc(F)c1Cl`, for which the inhibition in assay [1] is 9.38%; in assay [2] it was 10.4%; in assay [3] it was 6.24%.

Regarding `CCCCCCCN(CCCCCCC)CCNc1cc(C)nc2ccccc12`, the inhibition came to 6.37% in assay [1], 5.18% in assay [2] and 4.49% in assay [3].

Regarding `COc1ccc(OC)c(NC(=O)CSc2nc(-c3ccccc3Cl)ns2)c1`, the inhibition in assay [1] was 0.9%; in assay [2], 0.98%; in assay [3], -1.15%.

Turning to `CC[C@H](C)CNC(=O)c1cncc(-c2ccc(CNC3Cc4ccccc4C3)cc2)c1`, the inhibition in assay [1] was 6.08%; in assay [2] it was 6.72%; in assay [3], 5.96%.

Take `COc1cccc(CCNCc2ccc(-c3cccc(CNC4CCCC4)c3)cc2)c1`: the inhibition was determined as 7.38% in assay [1], 5.19% in assay [2] and 3.02% in assay [3].

Consider `CCc1ccc(CN2CCC(CNC(=O)c3cc(-c4cccc(C(F)(F)F)c4)cs3)C2)cc1` (stereo not drawn), for which the inhibition in assay [1] is -2.78%; in assay [2], -0.98%; in assay [3], -1.61%.

As to `CC(C)c1ccc(N2CCN(CCCCNC(=O)c3ccc(NC(=O)c4cc(Cl)cc(Cl)c4)cc3)CC2)cc1`, the results for the inhibition in assay [1], in assay [2] and in assay [3] were -0.22%, 1.11% and 1.9%, respectively.

Take `Cc1cc(=O)oc2c1ccc1oc(C(O)c3ccc(Cl)cc3)c(C)c12` (stereo not drawn): the inhibition in assay [1] is -0.12%; in assay [2] it was 0.59%; in assay [3], -1.6%.

With `OC(CNCc1cccc(Oc2ccc(Cl)cc2)c1)c1cc(C(F)(F)F)cc(C(F)(F)F)c1` (stereo not drawn), the inhibition in assay [1] was 0.85%; in assay [2], -0.5%; in assay [3], -2.95%.

For the compound `O=C(/C=C/c1ccc(Cl)c(Cl)c1)NCCCCCN1CCC(NC(=O)Nc2ccccc2Cl)CC1`, the figures for the inhibition in assay [1], in assay [2] and in assay [3] were 0.63%, 0.55% and 0.27%, respectively.

Regarding `Cc1noc(C)c1-c1ccc2c(Nc3ccc([N+](=O)[O-])cc3)c(C(N)=O)cnc2c1`, the results for the inhibition in assay [1], in assay [2] and in assay [3] were -0.67%, -0.09% and -0.76%, respectively.
